Out of some 330,000 compounds screened, about 1,100 (0.33%) were called active.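 How the source made its calls: active means inhibition above about 40% at 20 µM (limit read from the data); inactive means the rest.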 The list comes from a sample in which actives are over-represented; it also holds similar structures and randomly drawn compounds.

From PubChem BioAssay AID2521 (Sanford-Burnham Center for Chemical Genomics, 2010) come the findings set out here.

The target in the test is Apelin receptor (Homo sapiens) (UniProt P35414). The experiment in a line: antagonists of human apelin receptor APJ, primary screen, CHO-K1 cells, beta-arrestin complementation, luminescence (AID 2521).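 Further: cells challenged with 10 nM apelin-13 agonist together with compound; plate controls were apelin-13 plus DMSO wells for no effect and DMSO wells lacking apelin-13 for full effect.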 The following applies: at 20 µM, active compounds read high.
Apelin receptor (Homo sapiens), sequence (P35414 whole entry, looked up): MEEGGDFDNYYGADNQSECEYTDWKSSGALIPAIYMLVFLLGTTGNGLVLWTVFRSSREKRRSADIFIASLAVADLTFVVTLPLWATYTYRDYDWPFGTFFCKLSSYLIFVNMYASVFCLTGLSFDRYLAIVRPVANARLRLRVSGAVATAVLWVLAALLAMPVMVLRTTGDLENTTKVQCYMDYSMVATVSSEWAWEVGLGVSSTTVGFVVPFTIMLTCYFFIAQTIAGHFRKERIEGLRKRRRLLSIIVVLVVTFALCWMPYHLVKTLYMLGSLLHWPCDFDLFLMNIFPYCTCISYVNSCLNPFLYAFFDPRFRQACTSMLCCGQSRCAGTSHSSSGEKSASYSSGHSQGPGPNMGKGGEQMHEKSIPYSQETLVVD
Usually inhibition stands for the drop in the measured response relative to a control, in per cent. As to `CCOC(=O)c1c(N)n(Cc2ccccc2)c2nc3ccccc3nc12`, the inhibition was 42.7% (active).

With `C=CC12CN(C)[C@@H]3C4CO[C@H](C[C@H]41)[C@]1(C(=O)Nc4ccccc41)[C@@H]32` (stereo not given in full), the inhibition was -19.7% (inactive).

As for `COc1cc(Cn2c(N)c(C(=O)NCc3ccco3)c3nc4ccccc4nc32)cc(OC)c1OC`, the inhibition was 34% (inactive).

Turning to `COc1ccc(Br)cc1CNCCc1cccc(Cl)c1`, the inhibition was 17.7% (inactive).

Regarding `CC/C(=N\NC(=O)c1ccccc1O)c1c(O)n(Cc2ccccc2)c(=O)[nH]c1=O`, the inhibition is -28% (inactive).
